In the library only some 4.1% were active in any assay of this set; here they are far more common.
tim23-1 inh: tim23-1 yeast growth inhibition. S. cerevisiae tim23-1 growth, BacTiter-Glo luminescence, 24 h. inhibition, % at 20 µM. 330,000 tested, 1.3% active. AID 463212;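 active = growth inhibition of the mutant yeast at or above 50%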;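 note: temperature-sensitive mutant grown at 25 °C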
NLRP3 yeast inh: blocks the NALP3 inflammasome reconstituted in yeast; Yeast reconstituted NLRP3/ASC/caspase-1, beta-gal luminescence, 24 h; inhibition, % at 10 µM; 330,000 tested, 0.39% active;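 active = inhibition of 50% or more; inactive = inhibition below 50%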
tim10-1 inh: tim10-1 yeast growth inhibition; AID 463190; S. cerevisiae tim10-1 ts strain growth, BacTiter-Glo, 24 h; inhibition, % at 20 µM; 330,000 tested, 2.2% active;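 active = inhibition of at least 40%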;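 note: mutant grown at 25 °C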
NALP1 inh: inhibitors of NALP1 inflammasome in yeast; AID 2071; 280,000 tested, 0.61% active; inhibition, % at 10 µM; S. cerevisiae NALP1/ASC/caspase-1 growth, X-gal OD620, 72 h; in the data active = inhibition mostly above about 24%, no sharp cut-off; inactive = mostly below about 32%
TIM10 inh: TIM10 yeast growth inhibition; S. cerevisiae TIM10 strain growth, BacTiter-Glo luminescence, 24 h; 330,000 tested, 1.4% active; inhibition, % at 10 µM;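 active = inhibition of 40% or more at the single tested concentration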;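 note: wild-type TIM10 isogenic control strain grown at permissive 25 °C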
tim10-1 confirm: confirmation of tim10-1 mutant yeast growth inhibitors; shares compounds with tim10-1 inh; S. cerevisiae tim10-1 ts strain growth, BacTiter-Glo, 24 h; inhibition, % at 20 µM; 7,400 tested, 56% active;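 active = inhibition of yeast growth at or above a set limit in either of two repeat tests at 20 µM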;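 note: tim10-1 mutant grown at permissive 25 °C to find synthetic lethal compounds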
TIM10 conf: TIM10 yeast growth inhibition, confirmed; shares compounds with TIM10 inh; S. cerevisiae tim10 strain growth, BacTiter-Glo luminescence, 24 h; inhibition, % at 10 µM; 4,600 tested, 63% active; AID 463215;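 active = inhibition of yeast growth at or above a set limit in either of two replicates at 10 µM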; note: this counterscreen used the strain with wild-type TIM10
tim23-1 conf: tim23-1 yeast growth inhibition, confirmed | S. cerevisiae tim23-1 growth, BacTiter-Glo luminescence, 24 h | 4,400 tested, 83% active | shares compounds with tim23-1 inh | AID 463218 | inhibition, % at 20 µM;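 active = inhibition above about 39% in either of two replicate wells at 20 µM, limit read from the data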;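 note: temperature-sensitive tim23-1 mutant grown at 25 °C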
Each line names hits and unclear results; the compound was inactive in the other large screens (follow-up assays come after a bar, where shown).

CSc1sccc1/C=C(/C#N)C(=O)c1ccco1	none
CC(=O)OCC(=O)[C@@]1(O)[C@H](C)C[C@H]2[C@@H]3CCC4=CC(=O)C=C[C@]4(C)[C@@]3(F)[C@@H](O)C[C@@]21C	none
Brc1ccc(C2=CC(c3cccs3)n3ncnc3N2)cc1 (stereo unspecified)	tim23-1 inh 52, tim10-1 inh 50 | tim10-1 confirm 38 | tim23-1 conf 54
O=C(Nc1ccc(S(=O)(=O)Nc2ncccn2)cc1)C1=NN(c2ccccc2)C(=O)CC1	none
Cc1nc(Nc2cccc(Cl)c2)c2oc3ccccc3c2n1	none
Nc1c(C(=O)c2ccccc2)oc2ccccc12	none
CCc1nccn1CCC(=O)N1CCCC(N2CCN(c3cccc(Cl)c3)CC2)C1 (stereo unspecified)	none
O=C(Nc1ccc(Cl)cc1)ON=C1CCCC1	tim23-1 inh 64, tim10-1 inh 43, NALP1 inh 94, TIM10 inh 82 | tim10-1 confirm inactive | TIM10 conf inactive | tim23-1 conf 41
COc1cc(/C=C(/C#N)C(=O)NCc2ccccc2)cc(OC)c1OC	tim23-1 inh 63, tim10-1 inh 55 | tim10-1 confirm 49 | tim23-1 conf 61
CCOC(=O)/C(=C/c1ccc(OC(=O)c2ccccc2)cc1)C(C)=O	tim23-1 inh 89, tim10-1 inh 47, TIM10 inh 77 | tim10-1 confirm 64 | TIM10 conf inactive | tim23-1 conf 53
COc1ccc(CCN(C)C2CCCN(C(=O)c3sccc3C)C2)cc1OC (stereo unspecified)	none
CCCCCCNS(=O)(=O)c1ccc(Cl)s1	tim23-1 inh 56, tim10-1 inh 43 | tim10-1 confirm inactive | tim23-1 conf 47
CCOC(=O)C1=C(C)OC(N)=C(C#N)C1c1cc2c(cc1[N+](=O)[O-])OCO2 (stereo unspecified)	none
O=C(NNC(=O)c1ccc(Oc2cc(Cl)cc(Cl)c2)o1)c1ccccc1	none
Cc1cccc(-n2cc(-c3ccc([N+](=O)[O-])cc3)[nH]c2=S)c1	none
CCC(C)NC(=O)C(NS(=O)(=O)c1ccc2c(c1)c(=O)n(C)c(=O)n2C)c1ccccc1 (stereo unspecified)	none
O=C(Nc1ccc(OC(F)F)c(Cl)c1)c1cccc(OC(F)F)c1	tim23-1 inh 71, tim10-1 inh 71, TIM10 inh 63 | tim10-1 confirm 63 | TIM10 conf 59 | tim23-1 conf 76
O=C(N/N=C/c1ccc([N+](=O)[O-])o1)c1cn2ccc3ccccc3c2n1	tim23-1 inh 74, tim10-1 inh 59, TIM10 inh 60 | tim10-1 confirm 72 | TIM10 conf 78 | tim23-1 conf inactive
Fc1ccccc1NC(=S)N1CCN(Cc2ccccc2)CC1	none
Cn1c2ccccc2c(=O)c2cc(C#Cc3ccsc3)ccc21	none
Cc1cccc(-n2c(SCC(=O)N3CCC(C(=O)O)CC3)nc3ccccc3c2=O)c1C	none
CNC(C)C#Cc1ccc2c(=O)c3ccccc3oc2c1 (stereo unspecified)	tim23-1 inh 58, tim10-1 inh 54 (no result: NALP1 inh) | tim10-1 confirm 42 | tim23-1 conf 53
Clc1cccc(Cl)c1/C=C/c1nc2ccccc2[nH]1	tim23-1 inh 84.8, tim10-1 inh 44.7, TIM10 inh 65.3 | tim10-1 confirm 33.9 | TIM10 conf 52.8 | tim23-1 conf 88.0
O=C(c1cccs1)N(C(=O)c1cccs1)c1ccc(Br)cn1	tim23-1 inh 75, tim10-1 inh 42, TIM10 inh 63 | tim10-1 confirm 31 | TIM10 conf 50 | tim23-1 conf 62
O=C1C(SCCO)=C(SCCO)C(=O)c2ccccc21	tim23-1 inh 79.9, tim10-1 inh 85.6, TIM10 inh 52.1 (no result: NALP1 inh) | tim10-1 confirm 92.8 | TIM10 conf 38.0 | tim23-1 conf 75.4
Nc1nn2cc(-c3ccccc3)nc2c2ccccc12	tim10-1 inh 56, TIM10 inh 56 | tim10-1 confirm 53 | TIM10 conf 49
COc1ccc(C(=O)C[n+]2cn(C(F)F)c3ccccc32)c(F)c1	tim23-1 inh 58, tim10-1 inh 53, TIM10 inh 63 | tim10-1 confirm 50 | TIM10 conf 31 | tim23-1 conf 43
O=C(O)/C=C/C(=O)Nc1cc(F)ccc1F	none
Cc1ccc(SCCC(=O)OC(C(=O)NC(N)=O)C(C)C)cc1 (stereo unspecified)	none
O=C1c2ccccc2C(Nc2ccc(Cl)cn2)N1Cc1ccccc1 (stereo unspecified)	tim23-1 inh 55.6, tim10-1 inh 43.9, TIM10 inh 42.2 | tim10-1 confirm inactive | TIM10 conf 45.9 | tim23-1 conf 54.0
COc1ccc(S(=O)(=O)Nc2cccc3c2O[C@H](CN(C)Cc2ccncc2)[C@@H](C)CN([C@H](C)CO)C3=O)cc1	none (no result: NALP1 inh)
Fc1c(F)c(F)c(N/N=C/c2c[nH]c3ccccc23)c(F)c1F	tim23-1 inh 79.9, tim10-1 inh 58.6, TIM10 inh 60.6 | tim10-1 confirm 54.8 | TIM10 conf inactive | tim23-1 conf 43.4
COc1ccc(C(=O)C2CCN(S(=O)(=O)c3ccc4c(c3)OCCO4)CC2)cc1	tim23-1 inh 60, tim10-1 inh 56, TIM10 inh 68 | tim10-1 confirm 57 | TIM10 conf 61 | tim23-1 conf 46
CCCCOC(=O)c1ccc(NC(=O)c2nn(C)cc2Br)cc1	tim23-1 inh 55, tim10-1 inh 52, TIM10 inh 48 | tim10-1 confirm 50 | TIM10 conf 41 | tim23-1 conf 67
CC1=C(C)/C(=N\OC(=O)/C=C/c2ccccc2)C=CC1=O	none
O=C(N/N=C/C(Br)=C/c1ccccc1)c1ccncc1	none
O=C(COc1ccccc1C(=O)O)Nc1nc2ccc([N+](=O)[O-])cc2s1	none
Cc1ccc(Nc2nc3ccc(Cl)cc3n3cnnc23)cc1F	tim23-1 inh 50.6, tim10-1 inh 62.7 | tim10-1 confirm inactive | tim23-1 conf inactive
Cc1cccc(N2CCN(C(=S)NCc3ccco3)CC2)c1C	tim23-1 inh 53, tim10-1 inh 55 | tim10-1 confirm 48 | tim23-1 conf 43
COc1cc(N=Nc2ccc3ccccc3c2)ccc1O	tim23-1 inh 63, tim10-1 inh 41 | tim10-1 confirm inactive | tim23-1 conf inactive
CC1CC(C)CN(C(=O)c2ccc(-c3ccc([N+](=O)[O-])cc3)o2)C1 (stereo unspecified)	tim23-1 inh 63, tim10-1 inh 69, TIM10 inh 56 (no result: NALP1 inh) | tim10-1 confirm inactive | TIM10 conf 58 | tim23-1 conf 46
CN(C)S(=O)(=O)c1cccc2c1C(=O)c1ccccc1C2=O	none
S=C(NNc1ccc2ccccc2c1)NC1CCCCC1	tim23-1 inh 52, tim10-1 inh 49, TIM10 inh 51 | tim10-1 confirm 53 | TIM10 conf 56 | tim23-1 conf 52
